The values below come from PubChem BioAssay (NCATS).

Test [1] in a line: Cytotoxicity counterscreen for inhibitors of SARS-CoV-2 cell entry (AID 1645845). Also: nearly all actives have a fitted effect of over 50% in size. As to activity change, negative = cytotoxicity: % is scaled to controls: 0 for no effect and ±100 for the full control effect. The method in brief:
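Expi293F/hACE2 cells seeded overnight; cpd pin-transferred in DMSO, 1 h preincubation, + media, 48 h 37 C 5% CO2; ATPLite 1step luminescence; normalized to cells and no cells.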
A general note: Counterscreens check selectivity or assay interference.

Test [2] is described as follows: Primary qHTS to identify inhibitors of SARS-CoV-2 cell entry (AID 1645846). Also: nearly all actives have a fitted effect of over 45% in size. Also: potency is read from the fitted curve at half-maximal effect. The following applies: activity change, negative = inhibition: at 57.1 µM (top of the series) unless noted. The procedure, abridged: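 HEK293 cells stably expressing human ACE2, pre-treated 1 h with compound, then infected with MLV particles pseudotyped with Wuhan-Hu-1 spike (C-terminal 19-aa truncation). Luciferase luminescence after 48 h at 37 °C, normalised to spike PP and bald PP.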
A general note: Quantitative high-throughput screening tests each substance at several concentrations.

Structures are written as SMILES. “And” between values parts separate entries of the source, which are not always exact repeats. Identical values can stand only once. Inconclusive results are not listed. The source made the active and inactive calls. Calls follow the shape of the full dose curve.

Turning to `C[C@@H](C1=C(CCN(C)C)Cc2ccccc21)c1ccccn1`, in test [1], the Potency entry was “inactive”. Besides, in test [2], the activity change, negative = inhibition was -25.9%.
On to `COc1cc(NS(=O)(=O)c2ccc(N)cc2)nc(OC)n1`, for which the Potency entry in test [1] is “inactive”. Further, in test [2], the activity change, negative = inhibition turned out to be 2.7%.
Turning to `CCOC(=O)OC(C)OC(=O)[C@@H]1N2C(=O)[C@@H](NC(=O)[C@H](N)c3ccccc3)[C@H]2SC1(C)C` (some centres undefined), the Potency result in test [1] was “inactive”. For the same compound, the activity change, negative = inhibition in test [2] is -12.7%.
In the case of `Cc1ccc(N(CC2=NCCN2)c2cccc(O)c2)cc1`, in test [1], the Potency entry is “inactive”. Also, in test [2], the activity change, negative = inhibition was -6.91% and 2.72%.
Regarding `Cc1c(C)c2c(c(C)c1OC(=O)CCC(=O)OCCO)CC[C@@](C)(CCC[C@H](C)CCC[C@H](C)CCCC(C)C)O2`, in test [1], the Potency entry is “inactive”. Besides, the Potency in test [2] is 28.2 µM (active).
As to `Cc1ccc(Nc2c(F)cccc2Cl)c(CC(=O)O)c1`, the Potency result in test [1] and in test [2] was “inactive” each time.
`CC(C)C[C@@H](N)C(=O)O`: the Potency result in test [1] is “inactive”. For the same compound, the activity change, negative = inhibition in test [2] turned out to be 3.85% [at 27.1 µM].
Consider `CCC(=O)O[C@]1(C(=O)SCF)[C@H](C)C[C@H]2[C@@H]3C[C@H](F)C4=CC(=O)C=C[C@]4(C)[C@@]3(F)[C@@H](O)C[C@@]21C`, for which the Potency result in test [1] and in test [2] was “inactive” throughout.
In the case of `O=C(OCc1ccccc1)c1ccc(O)cc1`, the Potency result in test [1] and in test [2] was “inactive” in each case.
In the case of `O=C1C(c2[nH]c3ccccc3c2O)=Nc2ccccc21`, the Potency entry in test [1] is “inactive”. Besides, the activity change, negative = inhibition in test [2] is -0.955%.
Take `CCCCCCCCCCCCCCCCCCOCC(O)CO` (centres undefined): in test [1], the Potency result is “inactive”. Moreover, the activity change, negative = inhibition in test [2] turned out to be 2.2%.
As to `CN1CCN(C2=Nc3ccccc3Sc3ccc(Cl)cc32)CC1`, the Potency entry in test [1] was “inactive”. For the same compound, the activity change, negative = inhibition in test [2] is -10.6%.
Take `O=c1cc(CO)occ1O`: the Potency entry in test [1] and in test [2] was “inactive” in each case.
In the case of `COc1ccccc1OC(=O)Oc1ccccc1OC`, the Potency entry in test [1] and in test [2] was “inactive” throughout.
On to `CCCCN(CCN(CCCC)C(=O)N1CCOCC1)C(=O)N1CCOCC1`, for which the Potency entry in test [1] and in test [2] was “inactive” in each case.
Take `NC(CSCC(=O)O)C(=O)O` (centres undefined): in test [1], the Potency result was “inactive”. For the same compound, in test [2], the activity change, negative = inhibition came out at 0.853%.
`COC(=O)C1=C(C)NC(C)=C(C(=O)OCCN2CCN(C(c3ccccc3)c3ccccc3)CC2)C1c1cccc([N+](=O)[O-])c1` (centres undefined): the Potency result in test [1] is “inactive”. Also, the Potency in test [2] was 17.8 µM (active).
Consider `C[C@@H]1C[C@H]2[C@@H]3CCC4=CC(=O)C=C[C@]4(C)[C@@]3(F)[C@@H](O)C[C@]2(C)[C@@]1(O)C(=O)COC(=O)c1ccncc1`, for which the Potency entry in test [1] and in test [2] was “inactive” throughout.
With `CN1CCCN=C1COC(=O)C(O)(c1ccccc1)C1CCCCC1` (centres undefined), the Potency result in test [1] is “inactive”. Also, the activity change, negative = inhibition in test [2] came out at 4.25%.
Regarding `O=[N+]([O-])c1nccn1CO[C@@H](CO)[C@H](O)CO`, the Potency result in test [1] and in test [2] was “inactive” in each case.
Consider `NCCNC(=O)c1ccc(Cl)cn1`, for which the Potency result in test [1] is “inactive”. Also, the activity change, negative = inhibition in test [2] is -12.8%.
With `Nc1ccc(N=Nc2ccccc2)c(N)n1`, the Potency entry in test [1] and in test [2] was “inactive” throughout.
`CC(C)NCCCC1(C(N)=O)c2ccccc2-c2ccccc21`: the Potency entry in test [1] and in test [2] was “inactive” each time.
For `CC1=C(C)C(=O)C(C(CCCCCC(=O)O)c2ccccc2)=C(C)C1=O` (centres undefined), the Potency entry in test [1] and in test [2] was “inactive” in each case.
For `N[C@@H](Cc1c[nH]c2ccc(O)cc12)C(=O)O`, the Potency result in test [1] and in test [2] was “inactive” in each case.
Take `CNC(=O)Oc1ccc2c(c1)[C@]1(C)CCN(C)[C@@H]1N2C`: the Potency result in test [1] and in test [2] was “inactive” throughout.
Regarding `CCOC(=O)c1cc(=O)c2c(OCC(COc3cccc4oc(C(=O)OCC)cc(=O)c34)OC(=O)[C@@H](N)CCCCN)cccc2o1`, the Potency result in test [1] and in test [2] was “inactive” in each case.
Consider `Cc1c(C(=O)NN2CCCCC2)nn(-c2ccc(Cl)cc2Cl)c1-c1ccc(Cl)cc1`, for which the Potency entry in test [1] is “inactive”. Also, in test [2], the activity change, negative = inhibition is -26.4%.
Take `CN1CCOC(c2ccccc2)c2ccccc2C1` (centres undefined): the Potency entry in test [1] and in test [2] was “inactive” in each case.
For the compound `CN(C)CCC(c1ccccc1)c1ccccn1` (centres undefined), the Potency entry in test [1] was “inactive”. For the same compound, the activity change, negative = inhibition in test [2] is -4.85%.
For `O=C(CCCN1CCN(c2ccccn2)CC1)c1ccc(F)cc1` the same measures were “inactive” and -24.8%.
Regarding `C#C[C@]1(O)CC[C@H]2[C@@H]3CCc4cc(OC)ccc4[C@H]3CC[C@@]21C`, the Potency entry in test [1] and in test [2] was “inactive” in each case.
Take `O=C1c2ccccc2C(=O)C1c1ccccc1`: the Potency entry in test [1] and in test [2] was “inactive” each time.
On to `O=C(NN1CCCC1)NS(=O)(=O)c1ccc(Cl)cc1`, for which the Potency entry in test [1] and in test [2] was “inactive” throughout.
For the compound `N[C@@H](CSCCCO)C(=O)O`, the Potency result in test [1] and in test [2] was “inactive” throughout.
As for `CCOc1ccccc1O[C@H](c1ccccc1)[C@H]1CNCCO1`, the Potency entry in test [1] was “inactive”. Besides, the activity change, negative = inhibition in test [2] stood at 0.393%.
Turning to `C=CCCCCCCCCC(=O)O`, the Potency entry in test [1] and in test [2] was “inactive” in each case.
Take `Nc1ccn(C2CO[C@H](CO)O2)c(=O)n1` (some centres undefined): the Potency entry in test [1] and in test [2] was “inactive” each time.
Regarding `CC(=O)N(CC(=O)N(C)C)c1ccccc1`, the Potency entry in test [1] and in test [2] was “inactive” throughout.
With `Nc1ccc(C(=O)NCC(=O)O)cc1`, in test [1], the Potency result is “inactive”. In addition, in test [2], the activity change, negative = inhibition amounted to 4.24%.
Consider `CCn1c(=O)c2c(nc(C=Cc3ccc(OC)c(OC)c3)n2C)n(CC)c1=O`, for which the Potency entry in test [1] and in test [2] was “inactive” throughout.
Take `NC(=O)Cc1cccc(C(=O)c2ccccc2)c1N`: the Potency result in test [1] and in test [2] was “inactive” in each case.
In the case of `C/C(=N/NC(=O)c1ccncc1)C(=O)O`, the Potency entry in test [1] was “inactive”. Besides, in test [2], the activity change, negative = inhibition is -2.02%.
The matching figures for `C[C@H]1COc2c(C3(N)CC3)c(F)cc3c(=O)c(C(=O)O)cn1c23`: “inactive” and -12.8%.
For the compound `CCN(CC)C(=O)c1cccc(C)c1`, the Potency result in test [1] and in test [2] was “inactive” in each case.
Turning to `CN1[C@@H]2CC[C@H]1CC(NC(=O)n1c(=O)[nH]c3ccccc31)C2` (some centres undefined), the Potency entry in test [1] and in test [2] was “inactive” each time.
Consider `N[C@@H](CSSC[C@H](N)C(=O)O)C(=O)O`, for which the activity change, negative = cytotoxicity in test [1] is 0.929% [at 0.702 µM] (inactive). In addition, the activity change, negative = inhibition in test [2] is -10.6% [at 0.702 µM].
